# Measurements as given in PubChem BioAssay (NCATS).
# Inconclusive results are not listed. Entries that show only a call come without a potency. Calls of active or inactive are those of the source. Unless noted, calls follow the shape of the dose curve; as a rule, active = well fitted curve in the direction sought with a large enough effect; inconclusive = small, poorly fitted or top-dose-only effect, or another doubt; inactive = no such curve, though single readings can be large; an effect the other way counts as inactive or inconclusive.
# Columns and labels:
# [1] = P-glycoprotein substrates identified in KB-3-1 adenocarcinoma cell line, qHTS therapeutic library screen (AID 1346986); also: nearly all actives have a fitted effect of over 60% in size
# How it was run: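 Counter-screen: cherry-picked hits retested in the KB pair and in HEK-293 pcDNA/MDR-19 cells ± tariquidar. Primary screen used 72 h CellTiter-Glo viability in KB-3-1 and KB-8-5-11.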
# [2] = P-glycoprotein substrates identified in KB-8-5-11 adenocarcinoma cell line, qHTS therapeutic library screen (AID 1346987); also: nearly all actives have a fitted effect of over 65% in size
# How it was run: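 KB-8-5-11: colchicine-selected sub-line of KB-3-1 over-expressing P-gp; assay medium lacked colchicine. 72 h drug exposure at 37 degree C, CellTiter-Glo.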
# [3] = Primary qHTS for inhibitors of nuclear receptor binding SET domain protein 2 (NSD2) in an RCH-ACV wild type WT cells (2C) (AID 1645877); also: nearly all actives have a fitted effect of over 70% in size
# [4] = Primary redox qHTS assay for identification of artifact compounds. (AID 1845223)
# How it was run: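 Amplex Red (25 uM) and HRP (250 mU/mL) in HBSS, with compounds for 15 min, then 250 uM DTT for 30 min, room temperature, dark. Fluorescence 525/598 nm read; normalized to DMSO and 10 uM DA3003; Hill fit.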
# NIH3T3 = experiment: Cytotoxic Profiling of Annotated Libraries Using Quantitative High-Throughput Screening (AID 1296008); settings: Five cell lines viability, CellTiter-Glo ATP luminescence, 48-72 h; max response: stronger effect = lower value; also: nearly all actives have a fitted effect of over 60% in size
# How it was run: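 Cytotoxicity was measured as CellTiter-Glo ATP luminescence, read after 10 min at room temperature. Compound treatment of the cells lasted 48 or 72 hr at 37 degrees Celsius in a qHTS format.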
# CAOV3 = experiment: Primary qHTS to identify gynecologic anti-cancer compounds using libraries of approved drugs and bioactive compounds (AID 1345084); settings: Gynecologic cancer cell panel viability, ATPlite luminescence, 48 h; series mostly up to 57.5 µM; also: nearly all actives have a fitted effect of over 55% in size
# How it was run: (§1)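 Luminescence from the ATPlite ATP-monitoring reagent indicates viable cell number; lower signal means cytotoxicity. Cells received compound 16 h after seeding and were exposed for 48 h across five concentrations.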
# HeLa = experiment: as above; settings: Gynecologic cancer cell panel viability, ATPlite luminescence, 48 h; series mostly up to 57.5 µM
# How it was run: as §1
# JEG-3 = experiment: as above; settings: Gynecologic cancer cell panel viability, ATPlite luminescence, 48 h; series mostly up to 57.5 µM
# How it was run: as §1
# SKOV3 = experiment: as above; settings: Gynecologic cancer cell panel viability, ATPlite luminescence, 48 h; series mostly up to 57.5 µM
# How it was run: as §1
# [5] = tested on: Zika virus NS2B-NS3 protease (unlinked complex); experiment: Primary screen GU Rhodamine qHTS for Zika virus inhibitors: Unlinked NS2B-NS3 protease assay (AID 1347159); also: nearly all actives have a fitted effect of over 60% in size
# How it was run: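 A qHTS format was used, with compound concentrations ranging up to 114 microM. Each compound was preincubated with 25 nM NS2B-NS3 protease, and the substrate was then added at 1.5 microM. Curves were fitted with a 4-parameter Hill model.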
# CRL-7250 = normal cell line; experiment: qHTS assay to identify novel small-molecules to repurpose for Merkel cell carcinoma treatment (AID 1296009); settings: MCC and control cell lines, CellTiter-Glo viability, 72 h; series mostly up to 92 µM; also: nearly all actives have a fitted effect of over 60% in size
# How it was run: (§2)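 After compound transfer in DMSO, plates were kept 72 hr at 37 degree celsius. Luminescent ATP signal from CellTiter-Glo served as viability measure, normalized against DMSO and no-cell controls.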
# [6] = molecular target: Cytochrome P450 2D6 (Homo sapiens) (UniProt P10635); experiment: Cytochrome P450 family 2 subfamily D member 6 (CYP2D6) small molecule antagonists: luciferase biochemical (cell-free) qHTS assay (AID 1645840; active = well fitted curve in the direction sought with a large enough effect in the repeat runs; an effect the other way counts as inactive or inconclusive; also: nearly all actives have a fitted effect of over 55% in size; also: potency is read from the fitted curve at half-maximal effect)
# Cytochrome P450 2D6 (Homo sapiens), sequence (P10635 whole entry, looked up): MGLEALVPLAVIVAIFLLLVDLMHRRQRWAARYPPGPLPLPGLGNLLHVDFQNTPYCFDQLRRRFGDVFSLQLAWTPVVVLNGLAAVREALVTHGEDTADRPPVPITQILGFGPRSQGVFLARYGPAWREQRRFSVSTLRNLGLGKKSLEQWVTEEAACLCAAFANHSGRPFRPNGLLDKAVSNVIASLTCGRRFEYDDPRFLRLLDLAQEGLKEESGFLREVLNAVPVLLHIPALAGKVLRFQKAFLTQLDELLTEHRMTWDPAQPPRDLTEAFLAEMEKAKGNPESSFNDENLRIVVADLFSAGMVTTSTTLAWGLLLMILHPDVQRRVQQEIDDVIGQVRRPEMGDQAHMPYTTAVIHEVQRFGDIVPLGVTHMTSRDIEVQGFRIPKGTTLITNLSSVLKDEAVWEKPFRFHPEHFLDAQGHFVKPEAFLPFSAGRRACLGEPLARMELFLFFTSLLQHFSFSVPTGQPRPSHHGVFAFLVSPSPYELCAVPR
# How it was run: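 P450-Glo luminescent screen: recombinant CYP2D6 enzyme–proluciferin substrate mix preincubated with compound 10 min at room temperature, then NADPH regeneration added for 1 h at room temperature. Detection reagent added for 20 min; luciferin light read as relative luminescence units.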
# [7] = molecular target: Cytochrome P450 2C9 (Homo sapiens) (UniProt P11712); experiment: Cytochrome P450 family 2 subfamily C member 9 (CYP2C9) small molecule antagonists: luciferase biochemical (cell-free) qHTS assay (AID 1645842; active = well fitted curve in the direction sought with a large enough effect in the repeat runs; an effect the other way counts as inactive or inconclusive; also: nearly all actives have a fitted effect of over 55% in size; also: potency is read from the fitted curve at half-maximal effect)
# Cytochrome P450 2C9 (Homo sapiens), sequence (P11712 whole entry, looked up): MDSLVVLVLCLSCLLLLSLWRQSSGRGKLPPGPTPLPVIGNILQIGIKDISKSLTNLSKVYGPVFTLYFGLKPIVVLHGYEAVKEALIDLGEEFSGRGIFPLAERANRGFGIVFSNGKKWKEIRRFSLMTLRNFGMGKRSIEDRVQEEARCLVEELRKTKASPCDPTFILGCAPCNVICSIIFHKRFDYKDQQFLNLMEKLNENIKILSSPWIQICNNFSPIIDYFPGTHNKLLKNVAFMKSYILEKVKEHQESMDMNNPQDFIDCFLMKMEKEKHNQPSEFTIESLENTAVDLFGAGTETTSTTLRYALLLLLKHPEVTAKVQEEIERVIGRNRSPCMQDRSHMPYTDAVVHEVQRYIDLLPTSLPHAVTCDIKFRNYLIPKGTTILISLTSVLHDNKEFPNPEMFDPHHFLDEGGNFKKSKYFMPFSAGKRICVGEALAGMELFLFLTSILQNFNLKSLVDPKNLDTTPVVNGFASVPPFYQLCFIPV
# How it was run: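 Luminescence, after 20 min with luciferin detection reagent, reflected CYP2C9 turnover during a 1 h NADPH-driven reaction at 37C. Enzyme-substrate mix contained 0.4% bovine serum albumin and was preincubated with compound 10 min at room temperature.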
# HACAT = experiment: qHTS assay to identify novel small-molecules to repurpose for Merkel cell carcinoma treatment (AID 1296009); settings: MCC and control cell lines, CellTiter-Glo viability, 72 h; at 44.8 µM (top of the series) unless noted; also: nearly all actives have a fitted effect of over 60% in size
# How it was run: as §2
# [8] = Cytotoxicity counterscreen for inhibitors of SARS-CoV-2 cell entry (AID 1645845; calls by dose curve; also: nearly all actives have a fitted effect of over 50% in size)
# How it was run: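 48 h compound treatment (after 1 h preincubation), HEK293-ACE2 cells, 37 C/5% CO2; ATP luminescence endpoint; normalized to cell wells and media blanks.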
# [9] = molecular target: Catechol O-methyltransferase (Homo sapiens) (UniProt P21964); experiment: Confirmatory Screen for Target Class Profiling of Small Molecule Inhibitors of Methyltransferases (AID 1745852); settings: MTase-Glo luminescence, SAH detection, recombinant enzyme; measured here: COMT max response; stronger effect = lower value
# Catechol O-methyltransferase (Homo sapiens), sequence (P21964 whole entry, looked up): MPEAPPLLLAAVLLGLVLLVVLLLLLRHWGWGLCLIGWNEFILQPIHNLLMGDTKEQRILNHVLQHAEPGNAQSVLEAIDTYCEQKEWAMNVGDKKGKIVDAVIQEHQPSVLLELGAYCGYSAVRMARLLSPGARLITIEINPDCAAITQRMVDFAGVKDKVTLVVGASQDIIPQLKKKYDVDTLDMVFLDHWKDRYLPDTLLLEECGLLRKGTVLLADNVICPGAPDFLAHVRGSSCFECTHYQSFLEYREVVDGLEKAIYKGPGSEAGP
# [10] = molecular target: Guanidinoacetate N-methyltransferase (Homo sapiens) (UniProt Q14353); experiment: as above; settings: activity change, negative = inhibition: at 57.3 µM (top of the series) unless noted
# [11] = molecular target: Nicotinamide N-methyltransferase (Homo sapiens) (UniProt P40261); experiment: as above; settings: MTase-Glo luminescence, SAH detection, recombinant enzyme; measured here: NNMT max response; stronger effect = lower value
# Nicotinamide N-methyltransferase (Homo sapiens), sequence (P40261 whole entry, looked up): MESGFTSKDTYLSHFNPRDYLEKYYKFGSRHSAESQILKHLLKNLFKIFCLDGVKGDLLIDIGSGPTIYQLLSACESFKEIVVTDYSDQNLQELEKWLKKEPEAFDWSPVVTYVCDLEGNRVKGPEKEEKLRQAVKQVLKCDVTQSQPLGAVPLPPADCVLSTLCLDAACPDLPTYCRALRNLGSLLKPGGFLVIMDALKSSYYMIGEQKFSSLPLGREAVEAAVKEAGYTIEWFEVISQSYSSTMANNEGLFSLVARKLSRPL
# [12] = molecular target: Phenylethanolamine N-methyltransferase (Homo sapiens) (UniProt P11086); experiment: as above; settings: MTase-Glo luminescence, SAH detection, recombinant enzyme; measured here: PNMT max response; stronger effect = lower value
# Phenylethanolamine N-methyltransferase (Homo sapiens), sequence (P11086 whole entry, looked up): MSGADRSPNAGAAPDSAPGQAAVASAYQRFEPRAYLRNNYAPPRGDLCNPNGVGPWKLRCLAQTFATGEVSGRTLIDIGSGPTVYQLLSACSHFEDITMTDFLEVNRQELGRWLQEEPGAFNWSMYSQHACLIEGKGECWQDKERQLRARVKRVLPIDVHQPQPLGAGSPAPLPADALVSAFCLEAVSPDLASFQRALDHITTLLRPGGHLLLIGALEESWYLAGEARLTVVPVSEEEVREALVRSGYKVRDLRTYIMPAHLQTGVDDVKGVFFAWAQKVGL
SMILES,Potency [1],Potency [2],Potency [3],Potency [4],max response (NIH3T3),Potency (CAOV3),Potency (HeLa),Potency (JEG-3),Potency (SKOV3),Potency [5],Potency (CRL-7250),Potency [6],Potency [7],outcome (HACAT),Potency [8],activity [9],"activity change, negative = inhibition [10]",activity [11],activity [12]
CC(=O)O[C@H]1CN2CCC1CC2,inactive,inactive,inactive,inactive,1.29% (inactive),inactive,inactive,inactive,inactive,–,–,–,–,–,–,–,–,–,–
CC(=O)O[C@@H]1[C@H]2CC[C@H]3[C@@](C)(O)[C@@H]4C[C@H](O)C(C)(C)[C@@]4(O)[C@H](O)C[C@@]13C[C@@]2(C)O,–,inactive,inactive,inactive,4.65% (inactive),inactive,inactive,inactive,inactive,inactive,inactive,–,–,–,–,–,–,–,–
C=CCN1CC[C@]23c4c5ccc(O)c4O[C@H]2[C@@H](O)CC[C@@]3(O)[C@H]1C5,–,inactive,inactive,inactive,-28.6% (inactive),inactive,inactive,inactive,inactive,inactive,–,–,–,–,–,–,–,–,–
CN1C2CCC1CC(OC(=O)N1Cc3ccccc3NC1=O)C2 (stereo not given),–,inactive,inactive,inactive,-1.26% (inactive),inactive,inactive,inactive,–,inactive,inactive,inactive,inactive,–,–,–,–,–,–
CC1=CC2(O)/C=C/C(C)(O)C(O)C(O)/C=C/C(=O)OC23C(=O)NC(CC(C)C)C3C1C (stereo not given),inactive,inactive,inactive,inactive,0.398% (inactive),–,–,inactive,inactive,inactive,–,–,–,inactive [at 17.4 µM],–,–,–,–,–
Cc1c(N2C(=O)[C@@H]3[C@H](O)CCN3C2=O)ccc(C#N)c1Cl,–,–,–,inactive,-8.96% (inactive),inactive,inactive,inactive,–,inactive,–,inactive,–,inactive,–,–,–,–,–
COC(=O)CC1CC2(C(=O)c3c(O)cccc3C2(O)C(=O)OC)C(C)O1 (stereo not given),–,inactive,–,inactive,4.05% (inactive),inactive,inactive,inactive,inactive,inactive,–,–,–,inactive,–,–,–,–,–
Cc1cccc(NC(=O)N[C@H]2CN(C)c3ccccc3C(c3ccccc3)=N2)c1,–,–,–,inactive,-5.29% (inactive),inactive,inactive,inactive,inactive,inactive,–,–,–,inactive,–,–,–,–,–
O=C1N[C@@H](Cc2ccccc2)CN2CCCC[C@@H]12,–,inactive,inactive,inactive,1.01% (inactive),inactive,inactive,inactive,inactive,inactive,–,–,–,inactive,–,–,–,–,–
N#CC(O[C@@H]1O[C@H](CO)[C@@H](O)[C@H](O)[C@H]1O)c1ccccc1 (stereo not given in full),–,inactive,inactive,inactive,1.1% (inactive),inactive,inactive,inactive,inactive,inactive,inactive,–,–,–,–,–,–,–,–
CC(=O)O[C@H]1CC[C@H]2[C@@H]3CC[C@H]4CC(=O)C=C(C)[C@]4(C)[C@H]3CC[C@]12C,–,inactive,–,inactive,-1.67% (inactive),inactive,inactive,inactive,inactive,inactive,–,–,–,inactive,inactive,–,–,–,–
CC[C@H]1C2CC3[C@@H]4N(C)c5ccccc5[C@]45C[C@@H]([C@H]2[C@H]5O)N3[C@H]1O,–,inactive,inactive,–,4.15% (inactive),inactive,inactive,inactive,inactive,inactive,–,–,–,inactive,–,–,–,–,–
COc1cc(N2CCN(C)CC2)ccc1N,–,inactive,–,–,-6.74% (inactive),inactive,inactive,inactive,inactive,inactive,–,inactive,inactive,–,–,-7.03%,-4.23%,-3.44%,-33.9%
C1=C(c2cnc[nH]2)c2ccsc2CC1,–,inactive,–,inactive,-2.31% (inactive),inactive,–,inactive,–,inactive,–,12 µM (active),3.38 µM (active),inactive,–,–,–,–,–
CC1=CC2/C=C(\C)CCCC(O)/C=C/C(=O)OC23C(=O)NC(CC(C)C)C3C1C (stereo not given),inactive,inactive,inactive,inactive,1.49% (inactive),inactive,inactive,inactive,inactive,inactive,inactive,–,–,–,–,–,–,–,–
